Source: PubChem
mcGAS MS inh – inhibitors of Mus musculus cyclic GMP-AMP synthase, initial high-throughput assay, cell-free, RapidFire MS; hit rate 0.18% among 130,000; Q8C6L5; recombinant mouse cGAS, cGAMP by RapidFire MS; inhibition, % at 12.5 µM;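 active = inhibition of cGAS enzyme activity at or above 60%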;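 note: enzyme stimulated by 45 bp dsDNA with ATP and GTP substrates; cGAMP share of summed cGAMP plus half ATP and half GTP signals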
Target sequence (Q8C6L5 whole entry, looked up): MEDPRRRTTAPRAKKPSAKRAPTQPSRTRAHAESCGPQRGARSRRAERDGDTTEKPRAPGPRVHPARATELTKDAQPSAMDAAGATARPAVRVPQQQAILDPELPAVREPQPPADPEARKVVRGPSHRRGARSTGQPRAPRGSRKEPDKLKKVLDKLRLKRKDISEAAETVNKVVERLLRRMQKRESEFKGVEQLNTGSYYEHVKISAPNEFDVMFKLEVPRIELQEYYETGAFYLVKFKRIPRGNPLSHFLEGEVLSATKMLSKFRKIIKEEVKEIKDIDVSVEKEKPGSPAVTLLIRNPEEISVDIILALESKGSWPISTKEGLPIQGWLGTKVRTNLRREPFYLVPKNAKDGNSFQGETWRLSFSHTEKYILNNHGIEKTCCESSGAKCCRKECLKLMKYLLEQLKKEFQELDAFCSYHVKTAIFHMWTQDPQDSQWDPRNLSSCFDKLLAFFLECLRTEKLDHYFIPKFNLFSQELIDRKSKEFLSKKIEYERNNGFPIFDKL
* marks the source's active call; other numbers are inactive results; ! = repeats disagree. Only a selection was taken, and hits are over-represented in it overall.

SMILES	mcGAS MS inh
CCC1(O)CC(OC2CC(N(C)C)C(OC3CC(O)C(OC4CCC(=O)C(C)O4)C(C)O3)C(C)O2)c2c(cc3c(c2O)C(=O)c2c(O)cccc2C3=O)C1C(=O)OC (configuration not stated)	97*
CCc1cc(=O)[nH]c2n[nH]c(=S)n12	9
O=C1c2ccccc2-c2c(-c3ccccc3)sc(=O)n21	-2
COc1c(Br)cc(Cl)cc1S(=O)(=O)N1CCN(C(=O)C2CC2)CC1	-6
Cc1nc2ccccc2c(C)c1CC(=O)NCCCn1ccnc1	-7
COc1cccc(CNC(=O)CCC2CCCN(C(=O)c3ccc4ncccc4c3)C2)c1 (configuration not stated)	-10
O=C1CCCCN1CCCC(=O)N1CCOC(Cc2ccccc2)C1 (configuration not stated)	-8
Cc1ccc(/C(=C2\OC(=O)c3ccccc32)[N+](=O)[O-])c(C)c1	5
Nc1c(C=C2C=CC(=O)C=C2)c(=O)nc2sc(-c3ccccc3)nn12	51
COc1ccc(C(C)=O)cc1CN1C(=O)C(C)ON=C1c1ccco1 (configuration not stated)	-6
CC(Nc1cccc(NC(=O)CO)c1)c1ncc(C(C)(C)C)o1 (configuration not stated)	-5
O=C(c1cc(C2CC2)on1)N1CCN(c2cccc(Cl)c2Cl)CC1	-3
O=C(O)c1sc(Br)c(I)c1I	78*
Cc1ccccc1-n1nc2c(c1NC(=O)c1ccc(OC(C)C)cc1)CS(=O)C2 (configuration not stated)	-7
O=C(c1ccco1)N1CCN(C(=O)c2ccc(Br)o2)CC1	-5
O=c1ccc(-c2ccc(Cl)cc2)nn1CCCNS(=O)(=O)CCc1ccccc1	6
Cc1ccc(C)c(C2CC(=O)Nc3c2c(C)nn3-c2ccc3nncn3n2)c1 (configuration not stated)	5
N#CC(=Cc1ccc(Br)cc1)c1nnc2n1CCCCC2	60*
Cc1cnc(C)c(N(C)C)n1	93*
O=c1c2cc([N+](=O)[O-])ccc2nc2n1CCC2=Cc1ccccc1	1
CCc1c(C(=O)N(C)c2ccccc2)cnn1-c1ccc(F)cc1	-3
Nc1c(C=C2C=CC(=O)C=C2)c(=O)nc2sc(-c3ccccc3Cl)nn12	50
CCN(CC)C(=O)Cn1cc(C(=O)N2CCC(OCc3ccccc3)CC2)nn1	-8
C[n+]1cc2c3c(ccc2c2ccc4cc5c(cc4c21)OCO5)OCO3	85*!
CCCc1cc(=O)[nH]c2n[nH]c(=S)n12	7
SMILES	mcGAS MS inh
COC(=O)c1cc(C2CC2)nc2c1c(-c1cccs1)nn2C1CCS(=O)(=O)C1 (configuration not stated)	-8
CC(C)N(CC(N)=O)CC(=O)Nc1ccc2oc3ccccc3c2c1	-8
C#CCNC(=O)N1CCN(c2ncc(Br)cn2)CC1	-58
Cc1ccccc1-n1cc(CN(C)C(=O)CN2CC(=O)NC2=O)cn1	-1
COC(=O)C1=C(C)NC(C)=C(C(=O)OCC(C)C)C1c1ccccc1[N+](=O)[O-] (configuration not stated)	65*!
O=C(Cn1c(CO)cnc1SCCc1ccccc1)NCc1ccc(F)cc1	0
O=C(CCl)Nc1nc(-c2c[nH]c3ccccc23)cs1	72*
CC(C)c1noc(C2CCN(C(=O)c3ccccc3C3CCNC3)CC2)n1 (configuration not stated)	-12
CC(C)(C)NC(=O)NCc1nnnn1-c1ccc(F)cc1	-12
CCOC(=O)c1[nH]nc2c1CC/C2=C\c1ccccc1	1
Cc1ccc(C(C)NC(=O)CSc2n[nH]c(=O)n2CC2CCCO2)cc1C (configuration not stated)	-13
Cc1cc(CNC(=O)C2CCCN2S(C)(=O)=O)c2[nH]c(C)c(C)c2c1 (configuration not stated)	-8
CC(CCc1ccccc1F)C(=O)NS(=O)(=O)CC1CC1 (configuration not stated)	5
Cc1ccc(NC(=O)c2ccc(S(N)(=O)=O)c(C)c2)cc1C	-11
C/C(=N/N=C1\NC(=O)C(CC(=O)Nc2ccccc2C)S1)C(C)(C)C (configuration not stated)	-32
CCOc1ccc2nc(S(=O)(=O)NC(=O)C3(C)CCN3C(=O)c3ccccc3)sc2c1 (configuration not stated)	-9
O=S(=O)(c1ccccc1O)C(F)(F)F	-13
CC(C)(O)CCOc1ccccc1S(=O)(=O)C(F)(F)F	72*
COC(=O)C(C)CC(=O)NCC(C)Oc1ccc(F)cc1 (configuration not stated)	2
O=C(Nc1ncc([N+](=O)[O-])s1)c1cccs1	86*
CCNC(=O)[C@H]1CC[C@@](C)(C(=O)NCCc2nc3c(C)cccc3[nH]2)C1(C)C	-12
O=C1COc2ccc(NC(=O)C3CC(=O)N(c4cccc(Cl)c4)C3)cc2N1 (configuration not stated)	3
N#Cc1c(N)nc(-c2ccccc2)nc1C(F)(F)F	48
CC(C)OC(=O)C(C#N)=Cc1ccc([N+](=O)[O-])o1	64*
O=c1/c(=C/c2ccc([N+](=O)[O-])cc2)sc2nc3cc(Br)cnc3n12	85*
SMILES	mcGAS MS inh
CC(C(=O)Nc1ccccc1)N(C)Cc1ccc(Cl)cc1 (configuration not stated)	-7
N#CCSc1nc(N)c(C#N)c(-c2ccc(O)cc2)c1C#N	-9
CCN1C(=O)C(=Cc2cc(C)n(CC(F)(F)F)c2C)SC1=S	-11
COCCN(Cc1ccco1)S(=O)(=O)Cc1cccc(C)c1	89*
CCC(=O)C(C#N)c1nnc(-c2ccccc2)s1 (configuration not stated)	95*
C=CCOC(=O)C1C(C)=Nc2nc(SCCCC)[nH]c(=O)c2C1c1ccccc1 (configuration not stated)	0
O=C(Cn1cnnn1)Nc1nc(-c2cccc3ccccc23)cs1	3
O=c1c(=Cc2ccccc2I)sc2nc3ccccc3n12	-3
CCc1nc2c3ccccc3ncn2n1	-8
O=c1c2ccccc2nc2n1CCS2	-12
CC(=C(C#N)C#N)c1ccc2c(c1)OCO2	-2
Cc1ccc(N(C(=O)C2CCCN(C(=O)C3CC3)C2)C2CCCCC2)nc1 (configuration not stated)	-1
CCNc1cc(C)nc(N2CCN(C(=O)CC)CC2)n1	-10
O=C(Nc1cnn(C23CC4CC(CC(C4)C2)C3)c1)c1cc(-c2ccccc2)on1	1
Cc1cc(C=C2C(=O)NC(=S)NC2=O)c(C)n1CC(F)(F)F	74*
CC(C(=O)Nc1ccc(Cl)cn1)N(C)CC(=O)Nc1c(Cl)cccc1Cl (configuration not stated)	-7
COc1ccc(CNC(=O)CCC2CCCN(C(=O)c3cn4ccccc4n3)C2)c(OC)c1 (configuration not stated)	-9
CCN(CC(=O)Nc1ccc2c(c1)C(=O)N(C)C2=O)c1ccccc1C	-9
Cc1cc(=O)oc2cc(CN3CC[C@@H](c4ccc(F)cc4)[C@H](O)C3)ccc12	-8
